Test results from ChEMBL document CHEMBL3433997, “St. Jude Leishmania screening dataset” (2016).
Values joined by “and” are separate entries in the source; they are usually repeats but may differ in a detail not shown here. Identical values can stand only once.

Tests used:
Type in all cases: functional
[1] = target: Solute carrier family 2, facilitated glucose transporter member 1 (Homo sapiens) (UniProt P11166); experiment: ST_JUDE_LEISH: Cytotoxicity at 2uM final concentration against transgenic Leishmania Mexicana promastigotes LmGLUT1 that are glucose transport deficient and complemented with the human glucose transporter GLUT1. Activity is measured by DNA content using SYBR green in vitro
Sequence of Solute carrier family 2, facilitated glucose transporter member 1 (Homo sapiens) (P11166 whole entry): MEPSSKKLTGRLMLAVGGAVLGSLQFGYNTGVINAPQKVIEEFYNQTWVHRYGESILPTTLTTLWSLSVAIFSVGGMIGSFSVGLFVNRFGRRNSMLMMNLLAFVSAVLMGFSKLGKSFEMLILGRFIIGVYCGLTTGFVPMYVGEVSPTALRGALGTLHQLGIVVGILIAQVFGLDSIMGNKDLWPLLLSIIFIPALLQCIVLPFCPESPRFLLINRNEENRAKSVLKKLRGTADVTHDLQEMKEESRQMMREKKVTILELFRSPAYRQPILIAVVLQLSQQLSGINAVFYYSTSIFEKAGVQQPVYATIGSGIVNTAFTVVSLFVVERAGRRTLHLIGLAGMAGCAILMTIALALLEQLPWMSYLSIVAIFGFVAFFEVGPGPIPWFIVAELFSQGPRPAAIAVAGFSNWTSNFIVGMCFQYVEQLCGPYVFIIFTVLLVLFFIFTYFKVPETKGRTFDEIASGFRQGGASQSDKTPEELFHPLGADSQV

[2] = target: Hexose transporter 1 (Plasmodium falciparum) (UniProt O97467); experiment: ST_JUDE_LEISH: Cytotoxicity at 2uM final concentration against transgenic Leishmania Mexicana promastigotes LmPfHT that are glucose transport deficient and complemented with the Plasmodium falciparum hexose transporter. Activity is measured by DNA content using SYBR green in vitro
[3] = target: Glucose transporter (Leishmania mexicana) (UniProt O61059); experiment: ST_JUDE_LEISH: Cytotoxicity at 2uM final concentration against transgenic Leishmania Mexicana promastigotes LmGT2 that are glucose transport deficient and complemented with the L. Mexicana glucose transporter 2. Activity is measured by DNA content using SYBR green in vitro

Row | SMILES | inhibition [1] | inhibition [2] | inhibition [3]
1 | CN(C(=O)c1ccc(Br)cc1)c1ccccc1[N+](=O)[O-] | -1.57% | -1.07% | -2.57%
2 | O=C(Nc1cccc(CN2CCCN(Cc3ccc(O)cc3)CC2)c1)c1ccc(Cl)c(Cl)c1 | 10.6% | 11% | 5.2%
3 | Fc1cccc(Nc2nc(NCCc3ccc(Cl)cc3)nc(Nc3cccc(F)c3)n2)c1 | 2.39% | 2.12% | -4.86%
4 | c1cc(CNCC2CCCO2)cc(-c2csc(-c3nc4ccccc4[nH]3)c2)c1 (configuration not stated) | -1.5% | 2.45% | 2.04%
5 | O=C(c1ccc(-c2ccc(-c3nc4cc(F)ccc4[nH]3)cc2)cc1)N1CCCCC1CN1CCC(O)C1 (configuration not stated) | 4.53% | 4.9% | 1.78%
6 | Cc1cc2c(cc1C(F)(F)F)N(C(=O)Nc1cccc(C(=O)NC3CCN(Cc4ccccc4)CC3)c1)CC2 | 2.13% | 3.38% | 3.16%
7 | Cc1noc(C)c1-c1cccc(CNCc2cccc(-c3cccc(-c4nc5cccc(C)c5[nH]4)c3)c2)c1 | -0.61% | -0.81% | -0.78%
8 | Cc1cccc2nc(-c3ccc(-c4cccc(NC(=O)C(C)CN5CCN(C)CC5)c4)cc3)[nH]c12 (configuration not stated) | 3.33% | 0.81% | 5.85%
9 | Cc1ccc(C(=O)Nc2ccc(Nc3ccnc4cc(-c5ccccn5)ccc34)cc2O)cc1 | 7.39% | 10% | 4.76%
10 | Oc1ccc(CCNCCCCCCNCCc2ccc(Br)cc2)cc1O | 3.51% | 2.35% | 0.85%
11 | O=C(C=Cc1ccc(Cl)c(Cl)c1)NCCCCCN1CCC(CCCNC(=O)/C=C/c2ccccc2)CC1 | 3.12% | 2.68% | 1.62%
12 | COc1c(C2CCN(CCCCNC(=O)c3ccc(-c4ccc(Cl)cc4)c(O)c3)CC2)ccc2c1CCCC2 | 2.96% | 2.6% | 0.11%
13 | O=C(Nc1ccc(C(=O)Oc2ccc(-c3ccccc3)cc2)cc1)N[C@@H](Cc1ccc(O)cc1)C(=O)NC1CCN(Cc2ccc(O)cc2)C1 (some centres not stated) | 2.56% | 2.9% | 4.33%
14 | COc1ccc(CC(=O)Nc2ccc(Nc3nc(C)cc(N4CCCC4)n3)cc2)cc1 | 46% | 51.5% | 16.1%
15 | Clc1ccc2nnc(-c3c(Cl)cccc3Cl)n2n1 | 6.63% | 4.09% | 2.05%
16 | O=C(Nc1ccc(-c2ccccc2)cc1)Nc1cccc(Cn2ncc(N3CCCNCC3)c(Cl)c2=O)c1 | 1.74% | 0.84% | 0.04%
17 | CCc1cn2c3c(cc(C(=O)N[C@@H](Cc4ccccc4)[C@H](O)CNCc4ccc(C)cc4)cc13)N(C)S(=O)(=O)CC2 | -0.24% | 1.57% | 0.38%
18 | CN(C)CCCOc1ccc(CN2CC[C@H](NC(=O)c3ccc(Cl)c(Cl)c3)C2)c2ccccc12 | -0.55% | 1.01% | 0.71%
19 | Fc1ccc2[nH]c(-c3ccc(-c4ccc(CNCC5CCCO5)cc4)cc3)nc2c1 (configuration not stated) | 12.4% | 11.2% | 7.73%
20 | O=c1cc(NCCCNCc2cc(Br)cs2)[nH]c2ccccc12 | 3.94% | 2.8% | 2.59%
21 | CCCCCCCCCN1CC[C@@H](CCCc2ccnc3ccc(O)cc23)[C@@H](CC)C1 | -2.45% | -2.37% | -1.91%
22 | N=C(/N=C(/NCCCCCCN/C(=N/C(=N)NCc1ccc(Cl)c(Cl)c1)N1CCCCC1)N1CCCCC1)NCc1ccc(Cl)c(Cl)c1 | 8.42% | 9.68% | 8.06%
23 | CC(C)Oc1ccccc1-c1csc(C(=O)NCC2CCN(Cc3ccc(C(C)(C)C)cc3)C2)c1 (configuration not stated) | 0.7% | 1.62% | -2.96%
24 | COc1c(C2CCN(CCCCNC(=O)c3cc(-c4ccc(Cl)cc4)sc3C)CC2)ccc2c1CCCC2 | 0.21% | 2.22% | -2.53%
25 | CCn1c(-c2nonc2N)nc2c(-c3cccc(NC(=O)Nc4cccc(C#N)c4)c3)ncc(OCCCN)c21 | 4.72% | 2.23% | 2.66%

Row | SMILES | inhibition [1] | inhibition [2] | inhibition [3]
26 | CC(C)N1CCC(Oc2ccc(CN3CCN(C(c4ccccc4)c4ccc(Cl)cc4)CC3)cc2)CC1 (configuration not stated) | 6.88% | 3.12% | 2.61%
27 | COc1ccccc1N1CCN(CCCCN(C(=O)Nc2cccc(Cl)c2)C(=O)Nc2cccc(Cl)c2)CC1 | 10.6% | 8.66% | 10.6%
28 | COc1ccc(CCCc2nc(N)nc(N)c2-c2ccc(Cl)cc2)cc1 | 6.21% | 6.84% | 3.75%
29 | Cc1cc(CNCC(CCNc2cc(=O)c3ccccc3[nH]2)NCc2cc(Br)cc(Br)c2)oc1C (configuration not stated) | 4.51% | 2.43% | 3.29%
30 | C#CCN(Cc1cc2c(=O)[nH]c(N)nc2cc1C)c1ccc(C(=O)N[C@@H](CCC(=O)O)C(=O)O)cc1 | 6.81% | 0.4% | 8.07%
31 | NC1=NC(c2ccccc2)(c2cccc(O)c2)C(=O)N1CCCc1ccccc1 (configuration not stated) | 10.4% and 2.82% | 10.4% and 1.45% | 6.85% and 0.63%
32 | O=C(N[C@H]1CCN(Cc2ccc(OCCCN3CCCCC3)cc2)C1)c1ccc2ccccc2c1 | 4.56% | 6.47% | 2.1%
33 | COc1cc(CCCOc2c(N)nc(N)nc2N)cc(OC)c1OC | 4.82% | 3.75% | 3.79%
34 | CN(Cc1cccc(F)c1)C1CCN(c2cc(NC(=O)c3ccc(F)cc3)ccn2)C1 (configuration not stated) | 2.33% | -0.57% | 1.63%
35 | Cc1nc2ccc(NC(=O)c3cc(S(=O)(=O)N(C)C)ccc3Cl)cc2s1 | 10.4% | 10.6% | 10.1%
36 | Cc1cc(OCC2CCCO2)c2cc(NC(=O)C(=O)Nc3ccc4nc(C)cc(OCC5CCCO5)c4c3)ccc2n1 (configuration not stated) | 3.87% | 3.62% | 3.37%
37 | CCCC(C)Nc1nc(C)cc(N[C@@H](CC(C)C)C(=O)NCCc2ccccc2)n1 (some centres not stated) | 7.28% | 6.41% | 8.06%
38 | Cc1noc(C)c1-c1cccc(CNCc2cccc(-c3cccc(-c4nc5ccccc5[nH]4)c3)c2)c1 | 0.14% | 1.29% | 0.09%
39 | N#Cc1nc2ccc(OCCN(Cc3ccccc3C(F)(F)F)c3ccc(C#N)c(C(F)(F)F)c3)cc2s1 | 9.32% | 6.39% | 8.4%
40 | COCc1cccc(-c2cc(-c3ccc(S(C)(=O)=O)cc3)cnc2N)c1 | -0.03% | -0.46% | -5.63%
41 | COc1ccc2nccc(N(C)CC3(O)CCN(CC(O)c4ccc5c(c4)NC(=O)CS5)CC3)c2n1 (configuration not stated) | -0.29% | -0.78% | -0.26%
42 | O=C(CN1CCN(S(=O)(=O)C=Cc2ccccc2)CC1)Nc1cc(C(F)(F)F)ccc1Cl | 9.54% | 7.6% | 8.72%
43 | Cc1cccc2c3c([nH]c12)C1(CCN(Cc2ccccc2)CC1)NC(C(=O)NCc1ccccc1)C3 (configuration not stated) | 0.05% | -0.76% | 0.87%
44 | COc1ccc(-c2cccc(NC(=O)c3cccc(C#N)c3)c2)cc1CN1CCNCC1 | 11% | 11.2% | 10.6%
45 | CC(=O)Nc1nnc(SCc2c(C)cc(C(C)(C)C)cc2C)s1 | 0.82% | -2.97% | 1.06%
46 | CC(C)c1ccc(NS(=O)(=O)c2cccc(C(=O)NC3CCN(CC4CCCCC4)CC3)c2)cc1 | 3.07% | 1.15% | 1.74%
47 | CC(C)(C)c1ccccc1SC1=C(O)CC2(CCNCC2)OC1=O | 0.78% | 0.64% | 1.29%
48 | COc1ccc2c(c1)Sc1ccccc1C(N1CCN(CCO)CC1)C2 (configuration not stated) | 1.57% | 2.05% | 2.69%
49 | O=C(Cn1c(CCc2cccc(F)c2F)nc(=O)c2cccnc21)N(Cc1ccc(-c2ccc(C(F)(F)F)cc2)cc1)C1CCN(C2CCOCC2)CC1 | 2.69% | 1.35% | 1.43%
